# Data as given in the supplement of paper PMC3334620.
# Over roughly 33,000 sequences, “E-score (-0.5 to 0.5)” has its median near -0.043; the highest 2% begin near 0.37. The sample as a whole holds a higher share of the highest values than the screen did.
# Target: T1, Upc2 (UniProt Q12151)
# T1 sequence: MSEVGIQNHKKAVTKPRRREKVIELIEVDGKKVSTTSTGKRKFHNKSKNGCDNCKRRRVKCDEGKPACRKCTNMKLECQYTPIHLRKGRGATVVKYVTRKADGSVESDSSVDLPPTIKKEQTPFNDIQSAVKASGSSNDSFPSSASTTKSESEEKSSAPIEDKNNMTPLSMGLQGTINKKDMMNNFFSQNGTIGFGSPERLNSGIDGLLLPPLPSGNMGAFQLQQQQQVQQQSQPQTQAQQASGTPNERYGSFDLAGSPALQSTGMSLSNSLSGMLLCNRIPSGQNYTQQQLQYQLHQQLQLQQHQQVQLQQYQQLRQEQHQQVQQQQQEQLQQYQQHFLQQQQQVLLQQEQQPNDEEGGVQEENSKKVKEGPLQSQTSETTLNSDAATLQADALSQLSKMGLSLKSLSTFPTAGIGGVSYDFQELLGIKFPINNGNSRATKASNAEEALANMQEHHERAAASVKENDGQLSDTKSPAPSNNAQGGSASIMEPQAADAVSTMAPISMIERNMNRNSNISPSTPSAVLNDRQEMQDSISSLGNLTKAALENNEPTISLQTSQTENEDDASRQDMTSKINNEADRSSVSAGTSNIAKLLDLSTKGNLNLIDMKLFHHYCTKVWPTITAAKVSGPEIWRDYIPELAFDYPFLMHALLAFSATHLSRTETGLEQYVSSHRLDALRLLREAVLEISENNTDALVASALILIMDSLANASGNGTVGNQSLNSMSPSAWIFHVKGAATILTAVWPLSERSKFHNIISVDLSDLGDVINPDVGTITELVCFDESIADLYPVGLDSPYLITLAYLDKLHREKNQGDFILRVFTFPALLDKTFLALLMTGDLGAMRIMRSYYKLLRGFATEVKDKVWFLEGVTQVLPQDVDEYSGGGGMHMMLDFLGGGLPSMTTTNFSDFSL
# Experiment: PBM E-score (8-mer binding enrichment) (E-score (-0.5 to 0.5)); higher = stronger / more preferred TF binding
# Details: protein concentration: 200 nM; construct: GST-full length
# Method: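 Universal 'all 10-mer' protein binding microarrays (Agilent AMADID 015681) probed with GST-tagged S. cerevisiae TFs (full-length or DBD) made by in vitro transcription/translation (PURExpress), about 100-200 nM. Bound TF was detected with fluorescent anti-GST. Each ungapped 8-mer (which stands for itself and its reverse complement) is scored by the PBM enrichment score (E-score), a modified Wilcoxon-Mann-Whitney statistic from -0.5 to +0.5, computed with the Universal PBM Analysis Suite. Scale: above 0.35 generally sequence-specific binding.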
row,Sequence,PBM E-score
1,ACCACCTG,-0.0336
2,CTCGCATA,0.363
3,CGCTGGGA,-0.0151
4,ACACGAGT,0.162
5,TCGCATCA,0.209
6,GCAGTACC,-0.124
7,AACGCTAG,-0.089
8,GCCCCTCC,-0.0822
9,AGGTATAC,0.339
10,ACGACGCG,0.389
11,CGCTCGTA,0.466
12,AGTGCGAT,0.0239
13,AACGTTCC,0.152
14,AACATACG,0.39
15,CCAGTACA,-0.157
16,CCGTAAAC,0.396
17,AGTAAAGA,-0.212
18,CTACGGAC,-0.0487
19,GCGAGAGC,0.23
20,AATATACG,0.465
21,ATTATGAG,-0.102
22,AGAACAAA,0.103
23,GTACGGAA,0.377
24,CGTCGTAG,0.37
25,CACATACG,0.401

row,Sequence,PBM E-score
1,TAGTACGA,0.401
2,ACTTCGTC,0.0529
3,CAGTACGC,0.037
4,ATCGGTCG,0.197
5,CCAACGAG,0.091
6,ACGAGAAT,0.396
7,CTTCGTTA,0.345
8,ATGGTGGG,-0.278
9,CTGTTAGC,-0.142
10,CCCTCTCC,-0.339
11,GCGTATCA,0.182
12,ACTAAACC,0.0385
13,ATGGGAGA,-0.251
14,GTGTACTA,0.127
15,CCATCGTC,-0.0745
16,GGCGCAAC,0.00488
17,ATGTGAAT,0.12
18,GCACGGAA,-0.15
19,CGTATAAG,0.481
20,ATGGACCA,0.0213
21,TGCACGAA,0.145
22,GATGGGAC,-0.0558
23,CCTAAGGA,-0.0656
24,CACAGGCG,-0.208
25,ACTCGTCT,0.167

row,Sequence,PBM E-score
1,ACATAACG,0.116
2,ATTGGACA,-0.0219
3,AACCTGTA,0.118
4,AATACGCC,0.00457
5,AAATCGTC,0.14
6,CGTTAAAA,0.364
7,AACTTTCC,-0.281
8,ATTGATAC,0.173
9,CGTATATA,0.458
10,AACTCGTC,0.0662
11,CCACGTTA,0.136
12,CCTAAACG,0.472
13,AGGTCTCA,-0.221
14,AGTACCAG,-0.134
15,GCACGAAC,0.25
16,CCACGACA,-0.131
17,ATGTACGA,0.472
18,AATCGCAA,0.0942
19,AGTTTATA,0.129
20,CACGTTCA,0.092
21,AAACGTAT,0.328
22,CGAAGCAC,-0.0203
23,ACAACTAC,-0.129
24,AAAACTCA,-0.0631
25,CATTCGTA,0.416

row,Sequence,PBM E-score
1,GTGAACGA,0.453
2,CATATCAG,-0.165
3,GTATATAA,0.298
4,CCGTACAC,0.382
5,TCCTCAAA,-0.24
6,AATGGTGT,-0.0602
7,ACACTGTA,0.106
8,ACGACGCC,0.306
9,ATTAACGG,0.185
10,ACTTTACA,0.0242
11,TGTCGGAA,0.0576
12,TCGCATAA,0.383
13,GGTTGCTA,-0.126
14,CACGAAGC,0.017
15,CGTATGCA,0.377
16,CCCGTACA,0.398
17,ATACGATC,0.465
18,CACACGAG,0.155
19,CATCGTCG,0.106
20,AAGGTCAG,-0.239
21,CGTACACC,0.382
22,ACGTAACA,-0.0115
23,GACGAGTC,0.0657
24,AAACGGAC,0.337
25,GCCCTCGC,0.219

row,Sequence,PBM E-score
1,CCCGTTCC,0.327
2,AAGGTACG,0.393
3,AGACGACT,0.0557
4,ATTTGCTG,0.0559
5,CGCATACA,0.114
6,AGCGTAAT,-0.0565
7,ACCGAGGT,0.169
8,GGGGGCGA,-0.119
9,CCGGTTAG,0.0696
10,ATCAAAAC,0.0147
11,AGAGTGGG,0.0465
12,ATATACCA,0.0254
13,ATACTCAT,-0.111
14,CCACCGTA,0.399
15,CCCTATAC,0.342
16,AGAAACGG,0.217
17,ATGGTACC,-0.257
18,AGCAGAGG,-0.293
19,CATACGGG,0.367
20,CACGTACA,0.272
21,CGGGCTAG,-0.117
22,GTTCGTAA,0.424
23,ATAACGTG,0.0885
24,AACGAACA,0.426
25,GCGTACTA,0.0874

row,Sequence,PBM E-score
1,CGTACAGA,0.41
2,ACATACGC,0.281
3,CCCTTCGG,-0.0969
4,GGTATAAC,0.135
5,ACGTACAG,0.3
6,CAAACCCA,0.0481
7,GGGTACGA,0.465
8,CCATACGG,0.396
9,CAAACGAG,0.484
10,GGATCTTA,0.146
11,CATGGATA,-0.0903
12,ACAGATTA,-0.111
13,AACGATGG,0.391
14,CATCCACA,-0.0464
15,CCTGTAAA,-0.0269
16,GACGACTC,-0.052
17,CTCCACCA,-0.177
18,CACGACGC,0.0689
19,AGGTATAT,-0.0562
20,CGCGTTTA,0.415
21,GGAACGCC,0.013
22,CCATGCCG,-0.135
23,ACCCGCTG,-0.245
24,TGCGTACA,0.318
25,AGTTCAGA,-0.0704

row,Sequence,PBM E-score
1,AGCCACAC,-0.00233
2,AGCGTTTG,0.149
3,CGTTTATA,0.45
4,ACTCTATA,0.0319
5,ACATTTTA,0.187
6,AGATACGC,0.201
7,CAACGATC,0.11
8,TGTTTAAA,0.0234
9,GCATCGTA,0.429
10,GAAGCAGA,-0.244
11,CGCCCAAG,-0.0616
12,CGAACGAA,0.398
13,CAACGACG,0.296
14,CGTCATGC,-0.202
15,AGGGAACA,-0.22
16,ACACGCTC,0.0594
17,AAAACGAT,0.265
18,AAACGATA,0.459
19,ATTTCGTC,0.0429
20,GTCGTTCA,0.467
21,AAAACCAC,-0.0422
22,CTACGAAG,0.316
23,CAGTCGTA,0.416
